HCV inh: qHTS Assay for Inhibitors of Hepatitis C Virus (HCV); Huh7.5.1 HCVcc-Cre infection, luciferase reporter, 44 h; Potency, µM (highest dose often 41.8 µM), usual class: inhibitors; 340,000 compounds, 3.4% hits; AID 651820, 2012; active means well fitted inhibition curve with a large enough effect; inconclusive means small, poorly fitted or top-dose-only effect, or another doubt; inactive means no such curve, though single readings can be large or run the other way
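Cells (1,000/well) were plated 4 h before compound, then infected with HCVcc-Cre virus (~0.5 moi). After 44 h further culture, infection was read as luciferase luminescence following a 15 min substrate incubation at room temperature.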
MARV entry inh: qHTS for inhibitors of binding or entry into cells for Marburg Virus | Marburg virus pseudotyped entry inhibition, cell reporter | Potency, µM (titrated, usually from 37.8 µM), usual class: inhibitors | 300,000 compounds, 1.8% hits; calls by dose curve; tested in HEK293 cells
Lassa entry inh: qHTS for Inhibitors of binding or entry into cells for Lassa Virus; Lassa virus pseudotype entry inhibition, cell reporter; Potency, µM (top dose mostly 37.9 µM), hits mostly inhibitors; 300,000 compounds, 1.2% hits; calls by dose curve; tested in HEK293 cells; further: nearly all actives have a fitted effect of over 50% in size
FMDV antiviral: High Throughput Screening for Foot and Mouth Disease Virus Antivirals | Potency, µM (series often up to 57.9 µM), most hits filed as inhibitors | 410,000 compounds, 1.2% hits | AID 1159524, 2015 | FMDV antiviral cell-based qHTS; calls by dose curve; tested in HEK293T cells; further: read-out not given here; nearly all actives have a fitted effect of over 45% in size
HCMV inh: qHTS Assay for inhibitors of the human cytomegalovirus (HCMV) | activity change, negative = inhibition, % at 57.5 µM | 410,000 compounds, 4.5% hits | HFF cells, HCMV-luciferase reporter, 72 h; active compounds read low; in the data active means activity change below about -60%; inconclusive means no clear call, values can overlap the other calls; inactive means above about -39%
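Inhibition of viral replication was scored as loss of reporter luminescence in HFFs infected with HCMV-luciferase (MOI 1 PFU/cell) for 72 h; compounds tested at 2 doses, normalized to buffer and Salinomycin controls.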
SARS PLpro yeast: qHTS of Yeast-based Assay for SARS-CoV PLP. Potency, µM (doses to about 32.9 µM), most hits filed as activators. S. cerevisiae expressing SARS-CoV PLpro, growth rescue. 330,000 compounds, 0.19% hits; calls by dose curve; further: nearly all actives have a fitted effect of over 55% in size
Hits are given with their value; 0 = inactive; ? = inconclusive; - = no result shown. In the library only some 8% were active in any assay of this set; here they are far more common.

SMILES | HCV inh | MARV entry inh | Lassa entry inh | FMDV antiviral | HCMV inh | SARS PLpro yeast
Cc1cc(NC(=O)CSc2nc3cc(C(=O)NCCCOC(C)C)ccc3c(=O)n2Cc2ccco2)no1 | 7.1µM | ? | ? | 0 | -84 | 0
O=C(Cc1csc(Nc2nc(=S)[nH]c3ccccc23)n1)NCc1ccc(Cl)cc1 | - | 0 | 0 | 0 | 0 | 0
O=[N+]([O-])c1ccc(Sc2cccc3cccnc23)c([N+](=O)[O-])c1 | 0 | - | - | ? | -105.6 | 0
COc1cc(Cl)c(C)cc1NC(=O)Cc1cccs1 | 3.5µM | 0 | 0 | 0 | 0 | 0
CCOc1ccc(NC(=O)c2c(NCc3sccc3C)sc3c2CCCCC3)cc1 | - | - | 0 | 0 | 0 | -
Cc1cccn2cc(-c3cccc(NS(=O)(=O)c4ccc(Cl)c(Cl)c4)c3)nc12 | - | 0 | 0 | 0 | -91 | -
CNCC[C@H](Oc1ccccc1OC)c1ccccc1 | - | 18µM | - | 0 | - | -
COc1ccc(CCNC(=O)c2cc3c(=O)n4cccc(C)c4nc3n(Cc3ccco3)c2=N)cc1OC | 11µM | ? | 0 | ? | 0 | 0
CN1CCN(c2nc(-c3cccc(C#N)c3)nc3ccccc23)CC1 | - | - | - | 0 | - | -
CC(=O)NC1CCCc2c1cnn2-c1ccc(C(C)(C)C)cc1 (stereo not drawn) | 10µM | 0 | 0 | 0 | 0 | 0
Cc1cnc(CNc2nc(-c3ccccc3Cl)nc3ccccc23)cn1 | - | - | - | 0 | - | -
COC(=O)[C@@H]1CCCN1Cc1ccc2c(c1)CN(Cc1cccn1-c1ccc(Cl)cn1)CCO2 | - | - | - | 0 | - | -
CCOC(=O)c1cc(C#N)c(N2CCCNCC2)nc1C(F)(F)F | 15.8µM | - | - | 0 | 0 | 0
Cc1ccc(Cn2c(C(=O)O)c(CNCc3ccc(OC(C)C)cc3)c3ccc(C)cc32)cc1 | - | - | ? | ? | -105 | -
Cc1ccc(NS(=O)(=O)c2ccccc2)c2c1CC(C)(C)O2 | 10µM | ? | ? | 0 | 0 | 0
Fc1cccc(NC(=S)NNc2c3ccccc3nc3ccccc23)c1 | 4.5µM | 0 | ? | ? | 0 | 0
COc1ccc(NC(=O)c2oc3ccccc3c2NC(=O)C2CC2)cc1 | 0 | 0 | 0 | 0 | 0 | 0
COC(=O)[C@]12C[C@H](CC(=O)NCC34CC5CC(CC(C5)C3)C4)C(=O)N(Cc3ccc4c(c3)OCO4)C1=C[C@H](COCc1ccccc1)O[C@@H]2C | - | - | - | - | -63 | -
Cc1cccc(N(C(=O)CNC(=O)c2ccco2)C(C(=O)NC2CCCC2)c2ccncc2)c1 (stereo not drawn) | 0 | 0 | 0 | 0 | 0 | 0
Cc1ccc(OCC(=O)Nc2ccc(N3CCN(S(C)(=O)=O)CC3)cc2)cc1C | 0 | 0 | 0 | 0 | 0 | 0
CCc1c(C)sc2c1CCN(Cc1cccc(F)c1)C2c1ccccc1 (stereo not drawn) | - | - | ? | 0 | -78.0 | -
Cc1cc(NC(=O)COC(=O)c2c(C)noc2C)ccc1Br | 0 | ? | 0 | 0 | ? | 0
Cn1cnc(S(=O)(=O)N2CCCC(C(=O)NCc3ccccc3)C2)c1 (stereo not drawn) | - | - | 0 | 0 | 0 | -
CC(C)Cc1nc2oc3c(NCC(C)O)ncnc3c2c2c1CCCC2 (stereo not drawn) | ? | - | - | 0 | 0 | 0
CCCc1nc2oc3c(NCC4CCCO4)ncnc3c2c2c1COC(C)(C)C2 (stereo not drawn) | ? | 0 | 0 | 0 | 0 | 0
SMILES | HCV inh | MARV entry inh | Lassa entry inh | FMDV antiviral | HCMV inh | SARS PLpro yeast
COc1ccc(-n2ncc(C(=O)N3CCN(C(=O)c4ccco4)CC3)c2C2CCN(C(=O)OC(C)(C)C)CC2)cc1 | - | - | 0 | 0 | 0 | -
COc1cccc(NC(=O)N2CCc3nc(Nc4cc(Cl)cc(Cl)c4)ncc3C2)c1 | - | - | - | 0 | -67 | -
CC(=O)Nc1ccc(Nc2cc(C)nc3c(-c4ccccc4)c(C)nn23)cc1 | ? | ? | 0 | 0 | 0 | 0
Cc1ccc(C)c(NC(=O)Cn2cnc3nc4c(cc3c2=O)CCCC4)c1 | - | - | 0 | 0 | 0 | -
COc1cc(CN2CC(=O)N(c3ccc(C)c(Cl)c3)C2=S)cc(OC)c1OC | 0 | 0 | 0 | 0 | 0 | 0
COc1ccc(CNC(=O)Cc2ccc(NC(=O)N3CCCCc4ccccc43)cc2)cc1 | - | - | ? | 0 | 0 | -
O=C(Nc1ccccc1-c1nnc(SCc2ccc(Cl)cc2)o1)c1ccccc1 | 0 | ? | 0 | 0 | 0 | 0
O=C(N/N=C/c1c(Cl)cccc1Cl)c1n[nH]c2c1CCCC2 | ? | 0 | ? | 0 | ? | 0
O=C(Nc1ccc(Cl)c(Cl)c1)Nc1ccccc1C(=O)O | 0 | ? | 3.55µM | 0 | -79.2 | 0
N=c1c(C(=O)NCc2ccco2)cc2c(=O)n3ccccc3nc2n1Cc1ccc(Cl)cc1 | 5µM | ? | 0 | 0 | 0 | 0
NS(=O)(=O)c1ccc(N2CCN(S(=O)(=O)Cc3ccccc3)CC2)nc1 | 0 | 0 | 0 | 0 | 0 | 0
CC(=O)c1c(C)[nH]c(C(=O)Nc2cccc(S(=O)(=O)N3CCOCC3)c2)c1C | ? | 0 | 0 | 0 | 0 | 0
COc1cccc(CN(C)C(=O)CCN(c2ccccc2)S(=O)(=O)c2ccc(C)cc2)c1OC | 11µM | ? | ? | 0 | 0 | 0
O=C(c1ccccc1Cl)N1CCSCCS1(=O)=O | - | - | ? | - | 0 | -
Cc1ccc(Cl)cc1NC(=O)Nc1nnc(N(C)Cc2ccccc2)s1 | - | 0 | 0 | 0 | 0 | -
COc1cc(C2C(C(=O)Nc3ccc(C)cc3C)=C(C)Nc3nc(SCc4ccccc4)nn32)cc(OC)c1OC (stereo not drawn) | - | 0 | 0 | 0 | -74 | -
Cn1nc(C(F)(F)F)c(/C=N/OC(=O)c2ccccc2)c1SCc1ccc(Cl)cc1 | ? | ? | 0 | 0 | -72.5 | 0
COc1ccc2sc(-c3ccccc3OC)c(C#Cc3cncn3C)c2c1 | ? | - | - | 0 | 0 | 0
COc1ccccc1N1CCN(c2cc(C)nc3nncn23)CC1 | - | 0 | 0 | 0 | ? | -
CCCCn1nnnc1SCC(=O)NC1CCCCC1 | 0 | 0 | 0 | 0 | -98.9 | 0
CC(C)NC(=O)N1CCCN(c2nc3ccc(Cl)cc3s2)CC1 | 3.98µM | 0 | 0 | 0 | ? | 0
Cc1noc(-c2ccc(-c3noc(-c4cccc(F)c4)n3)cc2)n1 | - | - | 0 | 0 | 0 | -
CCOC(=O)c1sc2nccc(N(C)C)c2c1N=CN(C)C | ? | ? | 0 | 0 | 0 | 0
CC(Sc1nc(C(C)(C)C)cc(-c2ccccc2)c1C#N)C(=O)Nc1ccccc1 (stereo not drawn) | 0 | ? | 0 | 0 | -64 | 0
OC1CCC(Br)CC1C1NC2=C(CCCC2)S1 (stereo not drawn) | - | 0 | - | - | - | -
O=C(Nc1ccccc1C(F)(F)F)c1ccc2oc(=O)c(S(=O)(=O)c3ccc(F)cc3)cc2c1 | - | 0 | 0 | 28µM | 0 | -
CC1CN(S(=O)(=O)c2cccc(-c3cn4ccccc4n3)c2)CC(C)O1 (stereo not drawn) | ? | ? | ? | - | -86 | 0
Cc1cc(S(=O)(=O)Nc2ccc(-c3ccc(N4CCCCCC4)nn3)cc2)c(C)cc1Cl | - | - | ? | 0 | 0 | -
CCOC(=O)C(=Cc1ccc(-n2ccnc2)cc1)C(=O)OCC | ? | ? | ? | 22.4µM | -86.2 | 0

Screening results (PubChem BioAssay)
